Calls of active or inactive are those of the source. The calls were made as follows: active = hit-call score of the fitted dose curve at least 0.9, where 1 is the maximum; inactive = score below 0.9.
Key:
[1] = BSK_hDFCGF_SRB: Viability Assessment in the BioMAP Diversity Plus: hDFCGF Assay (AID 2283061); conditions: primary human foreskin fibroblasts;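 also: cells exposed to compound for 24 h before the read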
Summary of the method: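 Cells were dosed with test chemical, cultured 24 h, fixed with 10% TCA, then stained with 0.1% SRB and read at 560 nm. The fibroblasts were human foreskin primary cells, and DMSO served as baseline.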

[2] = read-out: TIMP metallopeptidase inhibitor 1 (TIMP1), TIMP1 (gene 7076); test: BSK_hDFCGF_TIMP1: BioMAP Diversity Plus: hDFCGF Assay for TIMP metallopeptidase inhibitor 1 (TIMP1) Biomarker Activity (AID 2283062); conditions: primary human foreskin fibroblasts; actives raise or lower the signal
Summary of the method: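 Fibroblasts from human foreskin are treated with test chemical and harvested at 24 h. TIMP-1 is quantified by ELISA, and gain or loss of signal is scored against DMSO.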

[3] = read-out: Monokine induced gamma interferon (MIG), CXCL9 (gene 4283); test: BSK_hDFCGF_MIG: BioMAP Diversity Plus: hDFCGF Assay for Monokine induced gamma interferon (MIG) Biomarker Activity (AID 2283063); conditions: primary human foreskin fibroblasts; actives raise or lower the signal
Summary of the method: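 MIG signal, determined by ELISA, reflects 24 h chemical exposure of human skin primary fibroblasts. DMSO serves as negative control and baseline.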

[4] = read-out: Matrix Metallopeptidase 1 (MMP1), MMP1 (gene 4312); test: BSK_hDFCGF_MMP1: BioMAP Diversity Plus: hDFCGF Assay for Matrix Metallopeptidase 1 (MMP1) Biomarker Activity (AID 2283064); conditions: primary human foreskin fibroblasts; actives raise or lower the signal
Summary of the method: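 Primary human foreskin fibroblasts exposed to chemicals for 24 h; MMP1 measured by ELISA. Cytotoxicity tracked by SRB staining in parallel cultures; bidirectional fit relative to DMSO.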

[5] = read-out: Vascular cell adhesion molecule 1 (VCAM1), VCAM1 (gene 7412); test: BSK_hDFCGF_VCAM1: BioMAP Diversity Plus: hDFCGF Assay for Vascular cell adhesion molecule 1 (VCAM1) Biomarker Activity (AID 2283065); conditions: primary human foreskin fibroblasts; actives raise or lower the signal
Summary of the method: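 Cells are dosed, cultured for 24 h, then VCAM-1 is quantified by ELISA; signal increases and decreases are both fitted relative to DMSO.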

[6] = read-out: Plasminogen activator inhibitor-1 (PAI1), SERPINE1 (gene 5054); test: BSK_hDFCGF_PAI1: BioMAP Diversity Plus: hDFCGF Assay for Plasminogen activator inhibitor-1 (PAI1) Biomarker Activity (AID 2283066); conditions: primary human foreskin fibroblasts; actives raise or lower the signal
Summary of the method: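 Human foreskin fibroblast primary cells, 24 h chemical exposure; PAI-1 measured by ELISA. Bidirectional fitting relative to DMSO; parallel cultures stained with SRB for total protein to flag overt cytotoxicity.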

[7] = read-out: Intercellular Adhesion Molecule 1 (ICAM1), ICAM1 (gene 3383); test: BSK_KF3CT_ICAM1: BioMAP Diversity Plus: KF3CT Assay for Intercellular Adhesion Molecule 1 (ICAM1) Biomarker Activity (AID 2283067); conditions: primary human keratinocytes with fibroblasts; actives raise or lower the signal
Summary of the method: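 Dose the keratinocyte/fibroblast co-culture, wait 24 h, measure ICAM-1 by ELISA, then fit increases or decreases against DMSO. Cytotoxicity is checked in parallel cultures by SRB total-protein staining.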

[8] = read-out: Interferon-gamma inducible Protein 10 (IP10), CXCL10 (gene 3627); test: BSK_KF3CT_IP10: BioMAP Diversity Plus: KF3CT Assay for Interferon-gamma inducible Protein 10 (IP10) Biomarker Activity (AID 2283068); conditions: primary human keratinocytes with fibroblasts; actives raise or lower the signal
Summary of the method: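 KF3CT co-culture (keratinocytes + foreskin fibroblasts), 24 h compound, IP-10 by ELISA; bidirectional fit vs DMSO baseline.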

[9] = BSK_KF3CT_SRB: Viability Assessment in the BioMAP Diversity Plus: KF3CT Assay (AID 2283069); conditions: primary human keratinocytes with fibroblasts;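 also: fitted for both signal gain and loss against DMSO baseline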
Summary of the method: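 Human keratinocyte and foreskin fibroblast co-culture exposed to chemical for 24 h. Total protein measured in parallel cultures by 0.1% sulforhodamine B staining after 10% TCA fixation, read at 560 nm; bidirectional fit relative to DMSO.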

[10] = read-out: Interleukin-1 alpha (IL1a), IL1A (gene 3552); test: BSK_KF3CT_IL1a: BioMAP Diversity Plus: KF3CT Assay for Interleukin-1 alpha (IL1a) Biomarker Activity (AID 2283070); conditions: primary human keratinocytes with fibroblasts; actives raise or lower the signal
Summary of the method: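 Primary human keratinocyte plus foreskin fibroblast co-culture, dosed and measured at 24 h in 96-well plates. IL-1a level quantified by ELISA; bidirectional fit relative to DMSO.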

[11] = read-out: TIMP metallopeptidase inhibitor 2 (TIMP2), TIMP2 (gene 7077); test: BSK_KF3CT_TIMP2: BioMAP Diversity Plus: KF3CT Assay for TIMP metallopeptidase inhibitor 2 (TIMP2) Biomarker Activity (AID 2283071); conditions: primary human keratinocytes with fibroblasts; actives raise or lower the signal
Summary of the method: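 Co-culture of human primary keratinocytes and foreskin fibroblasts, measured 24 h after chemical dosing. TIMP-2 quantified by ELISA and fitted in both directions relative to DMSO. Cytotoxicity checked in parallel cultures by SRB total-protein staining.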

[12] = read-out: C-C motif chemokine 2 (Homo sapiens) (UniProt P13500); test: BSK_KF3CT_MCP1: BioMAP Diversity Plus: KF3CT Assay for Monocyte Chemoattractant Protein 1 (MCP1/CCL2) Biomarker Activity (AID 2283073); conditions: primary human keratinocytes with fibroblasts; actives raise or lower the signal
Summary of the method: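 Keratinocytes and foreskin fibroblasts were co-cultured, dosed with chemical, and sampled 24 h later. MCP-1 was quantified by ELISA, and the endpoint was analyzed with bidirectional fitting using DMSO as negative control.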

[13] = read-out: Matrix Metallopeptidase 9 (MMP9), MMP9 (gene 4318); test: BSK_KF3CT_MMP9: BioMAP Diversity Plus: KF3CT Assay for Matrix Metallopeptidase 9 (MMP9) Biomarker Activity (AID 2283074); conditions: primary human keratinocytes with fibroblasts; actives raise or lower the signal
Summary of the method: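 Human keratinocyte and foreskin fibroblast co-culture exposed to chemicals for 24 h; MMP9 biomarker measured by ELISA, bidirectional fitting relative to DMSO; cytotoxicity tracked by SRB total protein staining in parallel cultures.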

[14] = read-out: urokinase plasminogen activator (uPA), PLAU (gene 5328); test: BSK_KF3CT_uPA: BioMAP Diversity Plus: KF3CT Assay for urokinase plasminogen activator (uPA) Biomarker Activity (AID 2283075); conditions: primary human keratinocytes with fibroblasts; actives raise or lower the signal
Summary of the method: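 Primary human keratinocyte/foreskin fibroblast co-culture exposed to chemical; uPA measured by ELISA at 24 h. Bidirectional fit versus DMSO, with parallel SRB total-protein staining for cytotoxicity.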

CD40, CD40 (gene 958) = test: BSK_LPS_CD40: BioMAP Diversity Plus: LPS Assay for CD40 Biomarker Activity (AID 2283076); conditions: primary human HUVEC with PBMC; actives raise or lower the signal
Summary of the method: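 CD40 signal, measured by ELISA, is fitted in both directions relative to DMSO vehicle. The system is an LPS-driven human vascular primary co-culture of endothelial cells and PBMC, sampled 24 h after compound addition.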

[15] = read-out: E-selectin (Homo sapiens) (UniProt P16581); test: BSK_LPS_Eselectin: BioMAP Diversity Plus: LPS Assay for Eselectin Biomarker Activity (AID 2283077); conditions: primary human HUVEC with PBMC; actives raise or lower the signal
Summary of the method: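 Signal of E-selectin, detected by ELISA, served as the endpoint; cells were umbilical vein endothelium with PBMC, read 24 h after treatment. DMSO defined baseline, and both increases and decreases were fitted.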

[16] = read-out: Interleukin-8 (IL8), CXCL8 (gene 3576); test: BSK_LPS_IL8: BioMAP Diversity Plus: LPS Assay for Interleukin-8 (IL8) Biomarker Activity (AID 2283078); conditions: primary human HUVEC with PBMC; actives raise or lower the signal
Summary of the method: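 Endothelial cells and PBMC from human donors are co-cultured, treated with chemicals and LPS, then assayed for IL-8 by ELISA after 24 h. Parallel SRB staining (0.1% SRB after 10% TCA fixation, 560 nm) flags cytotoxicity.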

[17] = BSK_LPS_SRB: Viability Assessment in the BioMAP Diversity Plus: LPS Assay (AID 2283079); conditions: primary human HUVEC with PBMC;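 also: total protein by sulforhodamine B absorbance as a cytotoxicity measure; measured one day after compound addition; fitted in both directions against DMSO so loss or gain of signal counts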
Summary of the method: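 Overt cytotoxicity was gauged by sulforhodamine B total-protein staining in a primary human vascular endothelial and mononuclear cell co-culture 24 h post-dosing. Activity was fitted in both directions relative to DMSO.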

[18] = read-out: Interleukin-1 alpha (IL1a), IL1A (gene 3552); test: BSK_LPS_IL1a: BioMAP Diversity Plus: LPS Assay for Interleukin-1 alpha (IL1a) Biomarker Activity (AID 2283080); conditions: primary human HUVEC with PBMC; actives raise or lower the signal
Summary of the method: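 Measured: IL-1 alpha via ELISA at 24 h in LPS-activated human umbilical vein endothelium–PBMC co-culture. Baseline: DMSO, bidirectional fitting.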

[19] = read-out: Transforming growth factor beta 1 (TGFb1), TGFB1 (gene 7040); test: BSK_KF3CT_TGFb1: BioMAP Diversity Plus: KF3CT Assay for Transforming growth factor beta 1 (TGFb1) Biomarker Activity (AID 2283072); conditions: primary human keratinocytes with fibroblasts; actives raise or lower the signal
Summary of the method: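 Human keratinocyte/foreskin fibroblast co-culture; TGF-b1 measured by ELISA 24 h after dosing, fitted bidirectionally versus DMSO. Cytotoxicity checked in parallel cultures by total protein (SRB staining, 560 nm).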

Measured: outcome

Sequence of E-selectin (Homo sapiens) (P16581 whole entry, looked up): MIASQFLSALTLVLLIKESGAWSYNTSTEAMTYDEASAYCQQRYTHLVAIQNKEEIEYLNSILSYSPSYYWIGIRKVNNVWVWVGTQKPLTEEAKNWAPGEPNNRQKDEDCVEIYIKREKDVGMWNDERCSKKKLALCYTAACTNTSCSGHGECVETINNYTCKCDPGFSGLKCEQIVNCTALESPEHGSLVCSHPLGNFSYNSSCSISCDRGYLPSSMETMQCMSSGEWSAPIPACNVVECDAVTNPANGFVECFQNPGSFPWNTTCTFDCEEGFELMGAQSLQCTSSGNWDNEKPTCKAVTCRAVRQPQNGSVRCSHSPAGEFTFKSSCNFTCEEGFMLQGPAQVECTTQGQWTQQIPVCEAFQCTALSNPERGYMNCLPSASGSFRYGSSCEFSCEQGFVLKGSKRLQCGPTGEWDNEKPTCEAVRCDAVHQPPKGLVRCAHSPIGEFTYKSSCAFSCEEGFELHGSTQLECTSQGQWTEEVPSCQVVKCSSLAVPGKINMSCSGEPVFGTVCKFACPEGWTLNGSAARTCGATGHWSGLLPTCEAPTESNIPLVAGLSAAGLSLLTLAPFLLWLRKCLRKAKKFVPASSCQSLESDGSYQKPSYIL

NC(=O)N(O)[C@@H]1COc2cc(OCc3ccccc3)ccc21
not listed: [19]
inactive: all other assays above

c1ccc2ncccc2c1
not listed: [19]
inactive: all other assays above

O=C(O)c1ccc2c(c1)nc(C(=O)NC1CCN(C3CC3)CC1)n2Cc1cc(-c2ccc(Cl)s2)on1
not listed: [19]
inactive: all other assays above

CCCCC(CC)C(=O)OCCOCCOCCOC(=O)C(CC)CCCC (centres undefined)
not listed: [16]
inactive: all other assays above

Nc1ccn([C@@H]2O[C@H](CO)[C@@H](O)[C@@H]2O)c(=O)n1
not listed: [16]
inactive: all other assays above

OC(CCl)CCl
not listed: [16]
inactive: all other assays above

Reference: PubChem BioAssay (EPA / NIEHS)
